Screening results as filed in PubChem.
eLon inh: inhibitors of E. coli Lon protease, primary screen, biochemical, fluorescence polarization; P0A9M0; purified E. coli Lon protease; inhibition, % at 7.94 µM; 360,000 tested, 0.42% active; in the data active = inhibition above about 13%, passing the limit was not always enough;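 note: 0% = enzyme with probe and DMSO and 100% = no enzyme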
PAFAH2 inh: PAFAH2 enzyme inhibitors, primary screen, biochemical, fluorescence polarization, human | inhibition, % at 3.39 µM | Platelet-activating factor acetylhydrolase 2, cytoplasmic (Homo sapiens), Q99487 | recombinant PAFAH2, FP-rhodamine activity probe | 340,000 tested, 0.99% active | AID 492956, 2010;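 active = inhibition above the mean over all tested compounds plus 3 SD, cut at about 30% in these data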;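 note: inhibitors block probe labeling of enzyme so polarization drops; 0% = enzyme with DMSO and 100% = wells lacking PAFAH2 protein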
pPAFAH inh: pPAFAH enzyme inhibitors, primary screen, biochemical, fluorescence polarization, human; AID 463082, 2010; recombinant pPAFAH, FP-rhodamine probe fluorescence polarization; Platelet-activating factor acetylhydrolase (Homo sapiens), Q13093; inhibition, % at 3.39 µM; 330,000 tested, 1.5% active;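 active = inhibition above the mean inhibition across the screen plus 3 SD, cut at about 25% in these data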;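 note: inhibitors block binding of the rhodamine activity-based probe so polarization drops; 0% = enzyme with DMSO and 100% = wells lacking pPAFAH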
Rin1 Abl inh: inhibitors of Rin1-Abl protein binding, primary screen, biochemical, TR-FRET. 360,000 tested, 0.4% active. inhibition, % at 7.35 µM. Tyrosine-protein kinase ABL1 (Homo sapiens) + Ras and Rab interactor 1 (Homo sapiens), …. AID 588664, 2011; in the data active = inhibition above about 5%, passing the limit was not always enough
PAFAH1B2 FP inh: PAFAH1B2 enzyme inhibitors, primary screen, biochemical, fluorescence polarization, human | Platelet-activating factor acetylhydrolase IB subunit alpha2 (Homo sapiens), P68402 | recombinant PAFAH1B2, FP-rhodamine activity probe | inhibition, % at 3.39 µM | 340,000 tested, 1.2% active | AID 492953, 2010;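 active = inhibition above the mean of all tested compounds plus 3 SD, cut at about 24% in these data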;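 note: 0% = enzyme with DMSO and 100% = wells lacking PAFAH1B2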
PAFAH1B3 FP inh: PAFAH1B3 enzyme inhibitors, primary screen, biochemical, fluorescence polarization, human | 340,000 tested, 0.28% active | inhibition, % at 3.39 µM | recombinant PAFAH1B3, FP-rhodamine probe;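 active = inhibition above the screen-wide average of all tested compounds plus 3 SD, cut at about 25% in these data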;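 note: 0% = enzyme with DMSO only and 100% = wells lacking PAFAH1B3 protein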
Starred values were filed as active, the others as inactive; · = no result given. An excerpt weighted towards active compounds, which were near 3.1% of everything screened.

SMILES	eLon inh	PAFAH2 inh	pPAFAH inh	Rin1 Abl inh	PAFAH1B2 FP inh	PAFAH1B3 FP inh
COc1cc(CN2C[C@@H](CO)O[C@@H](n3cnc4c(N(C)C(C)C)ncnc43)C2)cc(OC)c1OC	2	·	·	0	·	·
O=C(/C=C/c1ccoc1)c1ccccc1O	-3	1	0	-3	1	-1
CC(C)COc1cccc(C(=O)Nc2ccc(N3CCOCC3)cc2N2CCOCC2)c1	-12	1	8	0	0	0
Cc1ccc(CN2[C@@H](CC3CCCCC3)COCCS2(=O)=O)cc1	-6	-2	2	3	31*	5
O=C1CC(NS(=O)(=O)c2cccnc2)CN1c1cccc(F)c1 (stereo unspecified)	-5	1	4	4	3	11
O=C(COC(=O)CCC1CCCC1)Nc1ccccc1Br	4	20	34*	0	3	11
COc1cccc(NC(=O)COC(=O)CCC2CCCC2)c1	-14	19	28*	2	5	0
CC1CCN(S(=O)(=O)c2ccc(S(=O)(=O)N3CCCC3)cc2)CC1	-6	-9	5	1	-1	-1
CCn1nnc2cc(C(=O)NCC(c3ccccc3OC)N(C)C)ccc21 (stereo unspecified)	-10	-10	-1	2	0	-4
CCN(CC)CCCn1c2c(c(SCC(=O)Nc3cccc4ccccc34)nc1=O)CCC2	36	32*	3	-2	34*	36*
N#Cc1c(NC(=O)CSc2ncnc3sccc23)oc(-c2ccco2)c1-c1ccco1	-26	22	33*	0	3	16
COC(=O)C(NC(=O)c1ccccc1Cl)(Nc1ncc(S(=O)(=O)c2ccc([N+](=O)[O-])cc2)s1)C(F)(F)F (stereo unspecified)	-4	2	2	0	26*	6
CC(C)(C)c1ccc(N/N=C(\C#N)S(=O)(=O)C(C)(C)C)cc1	5	19	33*	-1	14	12
Cc1ccc(CNC(=O)CCn2cc(-c3ccc(F)cc3)nc2-c2ccncc2)cc1	-10	1	3	1	29*	1
Cc1ccc(N2CC(C(=O)Nc3nnc(SCc4ccccn4)s3)CC2=O)cc1 (stereo unspecified)	-6	0	3	-4	7	6
COc1ccc2[nH]cc(CCNC(=O)/C=C/[C@H]3O[C@@H](n4cnc5c(NC(=O)c6ccccc6)ncnc54)[C@H](O)[C@@H]3O)c2c1	4	·	·	2	·	·
CCOc1cc(-c2nccc3cc(OC)c(OC)cc23)cc(OCC)c1OCC	8	-7	7	1	2	14
CCCCN(CC)C(=O)Cc1c(C(=O)O)[nH]c2ccc(Cl)cc12	-9	1	-3	-1	50*	-1
O=[N+]([O-])c1cc(-n2cnnn2)ccc1N1CCC(Cc2ccccc2)CC1	4	0	28*	-6	6	3
CSc1nc2nccc(-c3ccc(Oc4ccccc4)cc3)n2n1	-5	-2	30*	-4	-2	1
Cc1csc(CNc2ncnc3ccc(-c4cccnc4)cc23)c1	5	-3	3	-2	1	-4
CCCCCC#CCC#CCC#CCC#CCCCC(=O)O	·	·	61*	·	·	·
O=C1CC(c2ccco2)CC(O)=C1C=Nc1cc(Cl)ccc1O (stereo unspecified)	-3	9	34*	-4	7	14
COc1ccc(Cl)cc1N=Cc1c(O)cc(C)oc1=O	-19	2	0	-4	-1	12
COc1ccccc1NS(=O)(=O)c1cc([N+](=O)[O-])ccc1N/N=C/c1c[nH]c2ccccc12	-158	2	12	-3	2	3
SMILES	eLon inh	PAFAH2 inh	pPAFAH inh	Rin1 Abl inh	PAFAH1B2 FP inh	PAFAH1B3 FP inh
O=C(COC(=O)C1(c2ccccc2F)CCCC1)N1CCc2ccccc21	1	-2	4	-4	4	7
CSCC[C@H](NC(=O)[C@H]1CC[C@H](CNC(=O)[C@@H](N)Cc2ccccc2)CC1)C(=O)O	-6	4	-5	3	4	16
c1ccc(-c2csc3ncnc(NCCN4CCOCC4)c23)cc1	-1	2	5	0	4	-8
Cc1ccc(C)c(SCC(=O)NC(=O)NCc2ccccc2)c1	4	10	3	3	5	7
O=C(c1ccc2ccccc2n1)N1CCN(S(=O)(=O)c2ccc(Cl)cc2)CC1	-4	2	0	0	28*	2
O=C(O)COc1ccccc1-c1nc(-c2ccccc2)c(-c2ccccc2)[nH]1	2	18	15	-2	36*	6
CCOc1ccc(/C=C/C(=O)OCC(=O)Nc2cccc(S(=O)(=O)N3CCCC3)c2)cc1	-26	25	-3	0	-2	-5
CN1CCC(=O)N(CCSc2ccc(Br)cc2)CC1	-6	12	8	5	26*	11
O=S(=O)(c1ccc(Br)cc1)N1CCN(Cc2ccco2)CC1	-8	3	-5	2	26*	10
COc1ccc(NC(=O)CCN2CCN(S(=O)(=O)c3ccc(Cl)cc3)CC2)cc1	1	6	-6	1	25*	-2
CC1(C)CC2(CC(c3ccccc3F)c3ccc(O)c(O)c3O2)NC(=S)N1 (stereo unspecified)	0	-1	33*	7	7	-3
CCCCC1=CC2=CC(=O)C(C)(OC(=O)c3cnc4ccccc4n3)C(=O)C2=CO1 (stereo unspecified)	·	·	57*	·	·	·
COc1ccc(N2CCN(C(=O)CSc3nnc(-c4cccnc4)n3-c3ccc(F)cc3)CC2)cc1	5	0	-1	0	2	-8
Cc1nc2sc(-c3ccccc3)cc2c(=O)[nH]1	-6	-2	3	-7	9	7
O=C(O)c1cc(-c2cccc(Cl)c2)nc2nc(N3CCCCC3)sc12	0	12	0	-6	82*	27*
